# Shown are actives, neighbours in structure and some others; about 2.9% of the full set was active somewhere.
# SNCA expr inh – Primary qHTS assay for inhibitors of alpha-synuclein gene (SNCA) expression; AID 1671194, 2021; Potency, µM (series often up to 57.2 µM), inactives show top-dose activity change, negative = inhibition, actives largely listed as inhibitors; HEK-293 SNCA-luciferase knock-in, luminescence, 24 h; 0.17% of 140,000 active;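 note: potency is the fitted concentration of half-maximal effect; plate controls were DMSO cells for no effect and cell-free wells for full effect; nearly all actives have a fitted effect of over 45% in size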
# KDM5B inhibitor – Primary screen for KDM5B Histone Demethylases FDH-coupled qHTS; Lysine-specific demethylase 5B (Homo sapiens), Q9UGL1; KDM5B demethylase, FDH-coupled NADH fluorescence (FDH is formaldehyde dehydrogenase); Potency, µM (top dose mostly 57.7 µM), hits mostly inhibitors; 2.6% of 220,000 active; AID 1347165, 2019; note: potency is the fitted concentration of half-maximal effect; 0% is about no effect; nearly all actives have a fitted effect of over 70% in size
#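 Here, H3K4me3 peptide (12.5 µM in substrate mix) is demethylated by KDM5BΔAP, 200 nM final, after 10 min compound exposure. Formaldehyde product is coupled through FDH (0.25 U/mL in mix) to NADH fluorescence; 30-min ΔRFU feeds dose-response curves.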
# IP6K1 inhibitor – Primary qHTS assay for small molecule inhibitors of Inositol hexaphosphate kinase 1 (IP6K1); Inositol hexakisphosphate kinase 1 (Homo sapiens), Q92551; IP6K1 kinase, ADP-Glo luminescence, 2 h; hits give low values; activity change, % (series mostly up to about 58 µM); 0.81% of 140,000 active; in the data active = activity change below about -25%; note: % is set by controls: 0 for no effect and ±100 for the full control effect
# Target sequence (Q92551 whole entry, looked up): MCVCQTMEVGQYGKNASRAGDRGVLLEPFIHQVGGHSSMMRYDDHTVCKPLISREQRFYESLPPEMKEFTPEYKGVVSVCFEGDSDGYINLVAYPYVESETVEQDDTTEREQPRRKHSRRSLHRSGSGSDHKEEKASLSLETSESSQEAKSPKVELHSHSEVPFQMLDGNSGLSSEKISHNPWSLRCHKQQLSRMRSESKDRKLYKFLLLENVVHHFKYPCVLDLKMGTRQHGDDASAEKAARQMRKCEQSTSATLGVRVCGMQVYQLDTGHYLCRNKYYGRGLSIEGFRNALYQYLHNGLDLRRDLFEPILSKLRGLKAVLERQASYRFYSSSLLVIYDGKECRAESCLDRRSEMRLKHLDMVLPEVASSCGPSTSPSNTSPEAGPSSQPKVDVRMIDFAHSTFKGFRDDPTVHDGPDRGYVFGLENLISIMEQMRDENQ
#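 ADP-Glo luminescence measures ADP made by human IP6K1 during a 2 h RT reaction with ATP/IP6 (mix at 1.3 mM/130 uM); top library doses 57.5 and 19.1 uM final.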
# HEK293 viab – GF-AFC viability counterscreen for inhibitors of alpha-synuclein gene (SNCA) expression. HEK-293-SNCA-luc viability, GF-AFC fluorescence, 24 h. Potency, µM (doses to about 57.1 µM), for inactives: at the top dose activity change, negative = cytotoxicity, most hits filed as cytotoxic. 0.12% of 150,000 active;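 note: potency is the fitted concentration of half-maximal effect; 0% = DMSO-treated cells and -100% = medium-only wells without cells; nearly all actives have a fitted effect of over 30% in size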
#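 HEK-293-SNCA-luc cells (1500/well) plated 24 h, then exposed 24 h to a dilution series; GF-AFC added 30 min at 37C, fluorescence 405/540 nm; normalised to medium-only and DMSO wells, Hill fit.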
# IP6K1 conf – Confirmatory qHTS assay for small molecule inhibitors of Inositol hexaphosphate kinase 1 (IP6K1); shares compounds with IP6K1 inhibitor; recombinant IP6K1 kinase, ADP-Glo luminescence, 2 h; Potency, µM (series often up to 49 µM), inactives show top-dose activity change, negative = inhibition, hits mostly inhibitors; 13% of 1,200 active; note: potency is the fitted concentration of half-maximal effect; % is set by controls: 0 for no effect and ±100 for the full control effect; nearly all actives have a fitted effect of over 65% in size
# Active calls of the source: *; i = inactive; ? = inconclusive; . = no result shown; ! = repeats disagree; [ ] = dose if it differs, or a comment. Unless noted, calls come from the whole dose curve; as a rule, active = well fitted curve in the direction sought with a large enough effect; inconclusive = small, poorly fitted or top-dose-only effect, or another doubt; inactive = no such curve, though single readings can be large; an effect the other way counts as inactive or inconclusive.
SMILES,SNCA expr inh,KDM5B inhibitor,IP6K1 inhibitor,HEK293 viab,IP6K1 conf
C#C[C@]1(O)CC[C@H]2[C@@H]3CCc4cc(OC)ccc4[C@H]3CC[C@@]21C,31%[25.6 µM],.,-27*,-20%[23.9 µM],?
Cc1cccc(OCCCCn2c(C3CC(=O)N(c4ccc(C)cc4C)C3)nc3ccccc32)c1 (stereo not drawn),?,?,-39*,?,-18%
O=C1Nc2ccc(-c3ccc4c(c3)OCO4)cc2C(=O)N2CC[C@H](NC(=O)N3CCOCC3)[C@@H]12,10%,i,-8,3%,.
CCOC(=O)COc1ccc2c(=O)c(Oc3ccc(C(=O)OCC)cc3)c(C)oc2c1,.,i,.,.,.
CN(C)C(=O)c1ccc2c(c1)N(C)C(CC(=O)NCC(C)(C)O)CO2 (stereo not drawn),?,i,3,5%,.
CCN1C(C(=O)c2ccccc2)=C(OC(=O)C(C)C)c2ccccc2S1(=O)=O,?,?,-3,-25%,.
COc1ccccc1Cn1c(C2CC(=O)N(c3ccccc3OC)C2)nc2ccccc21 (stereo not drawn),13%,?,-43*,?,12%
CCC(=O)NCc1cc2c(nc1OC)CN(C1CCCC1)C2=O,4%,?,-33*,18%,-10%
Cc1ccc(NC(=O)c2nc(S(C)(=O)=O)ncc2N(Cc2ccco2)Cc2ccco2)cc1C,-7%,?,-29*,8%,-5%
CCCCOc1ccc(S(=O)(=O)n2nc(C)c(S(=O)(=O)N3CCC(C)CC3)c2C)cc1,4%,?,-26*,-1%,-6%
CCOC(=O)C1(NC(=O)c2cc(Br)ccc2F)CCCCC1,.,i,.,.,.
CCN(CC)C(=O)c1ccc(Nc2nc(OCC3CCCCC3)c3[nH]cnc3n2)cc1,.,.,-41*,-25%,10µM*
NC(=O)Cc1c[nH]c2ncc(-c3cccc(CO)c3)cc12,-4%[87.6 µM],32µM*,-27*,3%[87.6 µM],?
Cn1nc(-c2ccc(C(F)(F)F)cc2)nc2c(=O)n(C)c(=O)nc1-2,.,.,-41*,?,?
OCC1(CC2CC2)CCCN(c2nc(-c3ccccc3)no2)C1 (stereo not drawn),113%,i,-4,6%,.
O=C(O)c1cc(O)c(O)c(O)c1,-42%[25.6 µM],.,-28*,6%[23.9 µM],-11%
Cc1cccc(-c2nc3c4ccccc4nc(NCc4ccccc4Cl)n3n2)c1,90%,i,-27*,4%,-26%
CCOC(=O)c1c(S(=O)(=O)N2CCCCC2)nn(C)c1C,.,i,.,.,.
C[C@]1(C2CCCC2)Cc2cc(OCC(=O)O)c(Cl)c(Cl)c2C1=O,.,.,-42*,4%,7.3µM*
Cc1cccc(-n2nnc3c(sc4nc(C)c(C)cc43)c2=O)c1,.,i,.,.,.
CCc1nnc(NS(=O)(=O)c2ccc(NC(=S)NC(=O)/C=C/c3ccc(F)cc3)cc2)s1,.,.,-29*,-6%,21µM*
CN1CCC(NC(=O)C2(C)CN(Cc3ccccc3)Cc3ccc(Nc4ccccc4)nc32)CC1 (stereo not drawn),-18%,?,-12,-27%,.
Cc1cccc2c1O[C@H]1[C@H](C(N)=O)CN(C(=O)OCc3ccccc3)[C@@H]21,.,.,4,.,.
O=c1cc(N2CCOCC2)oc2c(Nc3ccccn3)nccc12,-2%[87.6 µM],?,-4,6%[87.6 µM],.
Cc1nnc(NC(=O)c2cc(-c3ccccc3C)nc3ccccc23)s1,.,i,.,.,.
SMILES,SNCA expr inh,KDM5B inhibitor,IP6K1 inhibitor,HEK293 viab,IP6K1 conf
CCOc1ccc(C2C(C(=O)OC)=C(C)NC3=C2C(=O)c2ccccc23)cc1OC (stereo not drawn),39%,?,-27*,?,?
COc1ccc(C(=O)N2CCN(c3cc(-c4ccc(Cl)cc4)[nH]n3)CC2)cc1F,?,i,-1,-7%,.
COc1ccccc1CC(=O)NCc1nnc2ccc(-c3ccc(C)cc3)nn12,-21%,?,-3,-8%,.
NCCC(=O)N1CCC(n2nccc2NC(=O)Nc2cccc(F)c2)CC1,2%,11µM*,-30*,1%,16%
O=C(NCc1nnnn1-c1ccccc1)C1NCCc2[nH]cnc21 (stereo not drawn),8%,i,31,5%,.
Cc1noc(C)c1[S+](=O)([O-])N1CCCC1C(=O)N1CCC(c2nc3ccncc3[nH]2)CC1 (stereo not drawn),34%,.,-31*,2%,-14%
